Source: PubChem (National Center for Advancing Translational Sciences (NCATS))
Most compounds without a hit are left out; they make up all but 21% or so of the library.
Pf growth 48h – P. falciparum growth inhibition at 48 hours (one generation); P. falciparum luciferase growth in erythrocytes, 48 h; Potency, µM (doses to about 28.7 µM), usual class: inhibitors; 310,000 compounds, 5.9% hits; AID 504832
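Luciferase-expressing P. falciparum in infected erythrocytes (2% hematocrit, 0.1% parasitemia final) in RPMI 1640/0.5% Albumax were exposed to compound for 48 hours at 37 C, 5% CO2; growth read as luminescence.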
CHX counter – affects cycloheximide protein synthesis inhibition readout, counter-screen; cell reporter, cycloheximide protein synthesis inhibition counterscreen; max response, %; 300,000 compounds, 12% hits; AID 2314; in the data active means max response mostly above about 13%, no sharp cut-off; inactive means mostly below about 14%; further: read at 38.3 µM for the half of the compounds with a filed dose
HCV inh – blocks hepatitis C virus | Potency, µM (doses to about 41.8 µM), most hits filed as inhibitors | Huh7.5.1 HCVcc-Cre infection, luciferase reporter, 44 h | 340,000 compounds, 3.4% hits
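1,000 cells/well; 4 h culture; + compound; + HCVcc-Cre (~0.5 moi); 44 h; luciferase substrate, RT 15 min; read 15 sec.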
HCMV inh – inhibitors of human cytomegalovirus. HFF cells, HCMV-luciferase reporter, 72 h; active compounds read low. activity change, negative = inhibition, % at 57.5 µM. 410,000 compounds, 4.5% hits. AID 1259415; in the data active means activity change below about -60%; inconclusive means no clear call, values can overlap the other calls; inactive means above about -39%
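Cell-based, HFFs, 1000 cells/well, 16 h 37C; cpds in DMSO + HCMV-luc, MOI 1 PFU/cell; 72 h 37C; OneGlo luminescence after 5 min RT; norm. to buffer vs Salinomycin 10uM.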
Pf growth 96h – P. falciparum growth inhibition at 96 hours. Potency, µM (top dose mostly 28.7 µM), hits mostly inhibitors. AID 504834. 320,000 compounds, 6.9% hits. P. falciparum luciferase reporter growth, 96 h
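Luminescence readout: decreased luciferase signal marks inhibited growth of reporter-expressing P. falciparum in infected red cells (2% hematocrit, 0.05% parasitemia final), exposed to compound two generations (96 h, 37 C, 5% CO2).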
Shiga toxin inh – Shiga toxin inhibition. Vero cells, Shiga toxin protein synthesis inhibition reporter. inhibition, % at 38.7 µM. 290,000 compounds, 9.2% hits. AID 2315; in the data active means inhibition mostly above about 28%, no sharp cut-off; inactive means mostly below about 43%
A number is an active result; 0 = inactive; ? = inconclusive; - = no result shown. Unless noted, the call rests on the fitted dose curve; in most records, active means well fitted inhibition curve with a large enough effect; inconclusive means small, poorly fitted or top-dose-only effect, or another doubt; inactive means no such curve, though single readings can be large or run the other way.

SMILES | Pf growth 48h | CHX counter | HCV inh | HCMV inh | Pf growth 96h | Shiga toxin inh
CC(=O)Nc1cccc(Oc2cc(C#N)c(C#N)cc2N2CCCCCC2)c1 | ? | 0 | ? | -87 | 0 | 0
CCOc1ccc(-n2c(C)cc(/C=N/N(C)C)c2C)cc1 | ? | 0 | ? | 0 | ? | 0
CCC1CCCCN1CCCNS(=O)(=O)c1ccc2c(c1)oc(=O)n2C (stereo unspecified) | 11.7µM | 0 | 0 | 0 | 2.94µM | 0
O=S(=O)(c1ccccc1)c1nc(-c2ccc(F)cc2)oc1NCc1ccccc1 | - | - | - | 0 | - | -
N/C(=N\OC(=O)c1cc(-c2ccccc2)nc2ccccc12)c1ccccn1 | ? | 0 | ? | 0 | ? | 0
O=C(O)c1cccnc1SCC(=O)N1CCCCCC1 | 0 | 0 | 0 | 0 | ? | 0
CCCCN(C(=O)c1cccc(S(=O)(=O)N(CC)c2ccccc2)c1)c1c(N)n(CC(C)C)c(=O)[nH]c1=O | - | - | 0 | ? | - | -
Cc1ccnc(SCC(=O)c2ccc(Br)s2)n1 | 0 | 35.8 | 0 | 0 | 0 | 0
O=C(COC(=O)c1ccccc1C(=O)c1ccccc1)Nc1cccc([N+](=O)[O-])c1 | 0 | 19 | ? | ? | 0 | 30
CCN(CC)c1ccc(NC(=O)CSc2nnc(C)c(=O)[nH]2)cc1 | - | - | - | 0 | - | -
CCCC(=O)NC1=C(Cl)C(=O)c2ccccc2C1=O | - | - | 3.2µM | ? | - | -
COc1ccc(Cn2c(=O)[nH]c3cc(C(=O)N4CCN(Cc5ccccc5)CC4)ccc3c2=O)cc1 | ? | 0 | ? | -63 | 0 | 0
CCN(CC)c1ccc(NC2=C(Cl)C(=O)c3ccccc3C2=O)cc1 | 0 | 60 | ? | - | 2.9µM | 128
O=C1/C(=C\c2cccs2)CCC/C1=C/c1cccs1 | 0 | - | - | - | 0 | -
O=C(COC(=O)Cc1ccccc1)NCc1ccc2c(c1)OCO2 | - | - | 0 | 0 | - | -
CSc1ccccc1C(=O)OCC(=O)Nc1ccc(N2CCOCC2)cc1 | - | - | 0 | 0 | - | -
COC(=O)Nc1nc2ccc(C(=O)c3ccccc3)cc2[nH]1 | 0 | - | - | - | 0 | -
COc1ccccc1NC(=O)COc1ccc2c(c1)OCO2 | 0 | 25 | 0 | 0 | 0 | 70
O=C(Nc1cccc2ccccc12)c1cccc([N+](=O)[O-])c1 | 0 | 0 | 0 | 0 | 0 | 0
CN(C)CCCN1C(=O)C2CCc3[nH]c4ccccc4c3C2C1=O (stereo unspecified) | 0 | 0 | 0 | 0 | 2.9µM | 0
Cc1nc2c3c(sc2c(=O)[nH]1)NC(=O)CC3c1ccccc1Cl (stereo unspecified) | 0 | 0 | 0 | 0 | 0 | 0
Cc1cc(NC(=O)c2cccc(S(=O)(=O)N3c4ccccc4CC3C)c2)no1 (stereo unspecified) | 3.29µM | 0 | ? | 0 | 5.22µM | 0
COc1ccc(/C(N)=N/OC(=O)CCc2ccccc2)cc1OC | 0 | 27 | 0 | 0 | 0 | 0
CCOc1ccc(NC(=O)CN2C(=O)CC(C)Sc3ccccc32)cc1 (stereo unspecified) | - | - | - | 0 | - | -
Cc1ccc(NCc2nc3ccccc3n2C)c(C)c1 | 0 | 23 | 0 | 0 | 0 | 45
SMILES | Pf growth 48h | CHX counter | HCV inh | HCMV inh | Pf growth 96h | Shiga toxin inh
CCC(C)c1ccc(NC(=O)N2CCOCC2)cc1 (stereo unspecified) | 0 | 41.4 | 0 | 0 | 0 | 68.2
COC(=O)c1c(NC(=O)c2ccco2)sc2c1CC(C)(C)NC2(C)C | 0 | 0 | 0 | 0 | 17µM | 0
COc1cccc(CNC(=O)CCC2CCCN(C(=O)c3ccccc3N(C)C)C2)c1 (stereo unspecified) | ? | 0 | ? | 0 | ? | 0
CCN(CC)S(=O)(=O)c1ccc(-c2cn3cc(Cl)ccc3n2)cc1 | 0 | 0 | 0 | ? | 0 | 0
O=C(Nc1c(C(=O)N2CCOCC2)oc2ccccc12)c1cccc([N+](=O)[O-])c1 | 0 | 0 | ? | 0 | 13µM | 0
CCOC(=O)c1c(C)n(C)c2ccc(O)c(CN3CCCCC3)c12 | ? | 0 | 0 | 0 | - | 0
CC(C)NC(=O)CSc1ncccc1-c1nc2ccccc2[nH]1 | 0 | 12.6 | 0 | 0 | 0 | 0
Cc1ccccc1S(=O)(=O)N1C(c2ccc(Cl)c(Cl)c2)CC=C(C(=O)O)C1c1cccc(Br)c1 (stereo unspecified) | - | - | - | 0 | - | -
C(=N\NC1=NCCCCC1)/c1c[nH]c2ccccc12 | 0 | 21 | 0 | 0 | 0 | 0
O=C(C1CCCCC1)N1CCCC(c2nc3c(nnn3Cc3ccccc3)c(=O)[nH]2)C1 (stereo unspecified) | ? | 0 | - | 0 | - | 0
C=CCn1c(SCn2nnc3ccccc3c2=O)nc2scc(-c3cccs3)c2c1=O | 0 | 0 | 0 | 0 | 2.94µM | 0
CC(=O)NC(O)C(=O)c1ccccc1 (stereo unspecified) | 0 | 0 | 0 | 0 | 0 | 0
CCOC(=O)N1CCC(NC(=O)c2ccc3c(c2)N(Cc2ccc(F)cc2)C(=O)c2ccccc2S3(=O)=O)CC1 | - | - | - | 0 | - | -
Cc1c(C(=O)Nc2ccc(S(=O)(=O)N(C)C3CCN(C)CC3)cc2)oc2c(Cl)cccc12 | 2.9µM | - | 2µM | 0 | 2.6µM | -
COc1ccc(NC(=O)C2CCC(CNS(=O)(=O)c3cccs3)CC2)cc1 (stereo unspecified) | 0 | 0 | 0 | ? | 13µM | 0
CCc1ccc2[nH]c(=O)c(CN(Cc3ccc(OC)cc3)Cc3nnnn3CCOC)cc2c1 | 1.9µM | 0 | 0 | 0 | ? | 0
COCCCn1c(=S)[nH]c2ncccc2c1=O | 0 | 0 | 0 | 0 | ? | 0
Oc1ccc(CNC2CCCCC2)cc1 | 12µM | 0 | 0 | 0 | - | 0
Cc1ccc(CNc2oc(-c3ccco3)nc2S(=O)(=O)c2ccccc2)cc1 | 10µM | 0 | ? | 0 | ? | 0
COc1cc(C(=O)N2CC(=O)Nc3ccc(C)cc3C2c2ccc(F)cc2)cc(OC)c1OC (stereo unspecified) | - | - | - | 0 | - | -
CCOc1ccc(N2C(=O)Nc3ccc(Br)cc3C2(O)C(=O)NCCCN(C)C)cc1 (stereo unspecified) | 0 | 0 | 0 | ? | ? | 0
COc1ccccc1N(C)S(=O)(=O)c1ccc(Cl)c(C(=O)NC2=NCCS2)c1 | 0 | 0 | 0 | ? | ? | 0
COc1ccc2[nH]c3c(c2c1)CCN1C(=O)C(CC(=O)NCCCN(C)C)C[C@H](C(=O)N2CCCCC2)[C@@]31C (stereo partly specified) | - | - | 0 | 0 | - | -
O=S(=O)(Nc1ccc(Cc2ccncc2)cc1)c1ccc(Cl)cc1 | 0 | 0 | 11.2µM | -65.2 | 0 | 0
CCN(CC)C(=O)Oc1ccc2c(=O)c(-c3ccc(OC)cc3)c(C)oc2c1 | 0 | 0 | - | ? | 0 | 0
